A short description of experiment [1]: Nuclear factor erythroid 2-related factor 2/antioxidant responsive element (Nrf2/ARE) small molecule agonists: qHTS cell viability counter screen in human keratinocytes (AID 1919968; active = well fitted curve in the direction sought with a large enough effect in the repeat runs; an effect the other way counts as inactive or inconclusive; also: nearly all actives have a fitted effect of over 55% in size). The essentials: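 Viability counter-screen: KeratinoSens reporter cells, DMSO-delivered compounds, 23 h at 37 C, CellTiter-Fluor fluorescence.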
Experiment [2] in a line: Nuclear factor erythroid 2-related factor 2/antioxidant responsive element (Nrf2/ARE) small molecule agonists: luciferase reporter gene qHTS assay in human keratinocytes (AID 1919969). Also: nearly all actives have a fitted effect of over 35% in size. Also: potency is read from the fitted curve at half-maximal effect. Background: A reporter such as luciferase makes a cellular process visible.
In experiment [3] the target is Gonadotropin-releasing hormone receptor (Homo sapiens) (UniProt P30968). The experiment can be described thus: Human gonadotropin-releasing hormone receptor (GnRHR) small molecule agonists, calcium flux assay in GnRHR-HEK293 cells (AID 1920063). Also: nearly all actives have a fitted effect of over 35% in size. The essentials:
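Tox21-format agonist screen using human GnRHR-expressing HEK293 cells and a fluorescent calcium dye; kinetic 3-min fluorescence reading after compound addition, 15-point concentration series run in triplicate.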
Background: Calcium flux is commonly read through the fluorescence of an indicator in the cells.

Experiment [4] deals with KiSS-1 receptor (Homo sapiens) (UniProt Q969F8). The experiment can be described thus: Human kisspeptin (KISS1R) small molecule agonists, calcium flux assay in KISS1R-HEK293 cells (AID 1920064; active = well fitted curve in the direction sought with a large enough effect in the repeat runs; an effect the other way counts as inactive or inconclusive). The essentials:
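Intracellular calcium mobilization in KISS1R-HEK293 cells was recorded by fluorescence (Ex/Em 480/540) for 3 min following compound addition to cells pre-loaded 1 h with calcium dye.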

A short description of experiment [5]: G protein-coupled receptor (GPCR) small molecule agonists, calcium flux assay: HEK293 wild type cell line counter screen (AID 1920065). The essentials:
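In this agonist-mode screen, ATP is the positive control and DMSO the vehicle. Cells grow 18 h before a 1 h dye incubation at 37 C; signal is taken at Ex/Em 480/540 over 3 min.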

Experiment [6] in a line: p53 small molecule agonists, cell-based qHTS assay with rat liver microsomes (AID 1963578). Summed up:
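Agonist mode in p53RE-bla reporter cells, with compounds co-incubated 16 h at 37 C alongside 0.5 mg/mL rat liver microsomes and 0.5 mg/mL NADPH (final), followed by a 2 h LiveBLAzer detection step.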
Background: qHTS replaces the single test concentration by a dilution series.

The nature of experiment [7]: p53 small molecule agonists, cell-based qHTS assay with human liver microsomes: qHTS cell viability counter screen (AID 1963579). Also: nearly all actives have a fitted effect of over 45% in size. Summed up:
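Metabolically activated exposure: compounds, human liver microsomes and NADPH (0.5 mg/mL final apiece) were added to p53RE-bla cells seeded 5 h earlier, left 16 h at 37 C, and then assessed for viability by CellTiter-Glo luminescence.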

A short description of experiment [8]: p53 small molecule agonists, cell-based qHTS assay: qHTS cell viability counter screen (AID 1963581). Also: nearly all actives have a fitted effect of over 45% in size. The essentials:
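Compounds are pinned onto HCT-116 p53RE-bla cells and left 16 h at 37 C. Following the reporter FRET read, ATP is quantified by CellTiter-Glo luminescence after 30 min at room temperature.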

Experiment [9] is described as follows: p53 small molecule agonists, cell-based qHTS assay (AID 1963582; active = well fitted activation curve with a large enough effect in the signal ratio in the repeat runs, not every such curve was filed as active; the % refers to the signal ratio). The essentials:
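Agonist activity was scored from beta-lactamase FRET fluorescence in p53RE-bla cells treated 16 h at 37 C with compounds in DMSO, substrate incubation being 2 h at room temperature.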

Experiment [10] has as its target 5-hydroxytryptamine receptor 2A (Homo sapiens) (UniProt P28223). The experiment can be described thus: 5-hydroxytryptamine receptor 2A (HTR2A) small molecule agonists, cell-based qHTS assay (AID 1963587). Also: nearly all actives have a fitted effect of over 30% in size. The essentials: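 CHO cells stably expressing human HTR2A, plated 18 h, loaded with calcium dye 1 h at 37 C. Agonist mode: compounds added and intracellular calcium fluorescence recorded kinetically for 2 min at 1 sec intervals.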

Experiment [11] addresses Muscarinic acetylcholine receptor M1 (Homo sapiens) (UniProt P11229). The experiment can be described thus: Cholinergic receptor muscarinic 1 (CHRM1) small molecule antagonists, cell-based qHTS assay (AID 1963588). Also: nearly all actives have a fitted effect of over 40% in size. Summed up:
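CHRM1-CHO calcium-flux assay, antagonist mode. Cells were seeded 18 h, dye-loaded 1 h at 37 C and given compound for 5 min at RT, then acetylcholine was added at 50nM. FDSS fluorescence was read 3 min; 15 concentrations, three runs.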

Experiment [12] has the same target. Description: Cholinergic receptor muscarinic 1 (CHRM1) small molecule agonists, cell-based qHTS assay (AID 1963589). Also: nearly all actives have a fitted effect of over 35% in size. Summed up: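 Stable CHRM1-CHO cells (human receptor) were incubated 18 h, dye-loaded for 1 h at 37 C and exposed to test compounds for agonist activity, with calcium-dependent fluorescence followed kinetically.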
The nature of experiment [13]: cAMP Responsive Elements (CRE) small molecule antagonists, cell-based qHTS assay (AID 1963591; active = well fitted inhibition curve with a large enough effect in the signal ratio in the repeat runs, not every such curve was filed as active; the % refers to the signal ratio). Summed up: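 qHTS in CRE-bla HEK 293T cells: compound in DMSO, then 0.25 uM NKH477 (final), 3 h at 37 °C/5% CO2; beta-lactamase FRET read-out after 2 h substrate incubation.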
Experiment [14] has as its target D(2) dopamine receptor (Homo sapiens) (UniProt P14416). The experiment can be described thus: Dopamine D2 receptor (DRD2) small molecule agonists, cell-based qHTS assay (AID 1963594). Also: nearly all actives have a fitted effect of over 35% in size. Summed up:
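HEK293 cells stably expressing human DRD2, pre-treated with PDE inhibitor Ro20-1724 (0.1 mM final) and compound 10 min at room temperature, then stimulated with NKH477 (200nM […]) for 30 min. cAMP read by HTRF (665/620 nm).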

For experiment [15] the target is unchanged. Description: Dopamine D2 receptor (DRD2) small molecule antagonists, cell-based qHTS assay (AID 1963595; active = well fitted inhibition curve with a large enough effect in the signal ratio in the repeat runs, with a control signal flat; the % refers to the signal ratio). The essentials: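 Stable D2 receptor HEK293 line, 24 h after seeding. Compound preincubated 10 min, then quinpirole (12 nM) with forskolin analogue NKH477 (200 nM), 30 min, room temperature. Detection by time-resolved FRET of cAMP.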
Experiment [16] is described as follows: p53 small molecule agonists, cell-based qHTS assay with rat liver microsomes: qHTS cell viability counter screen (AID 1963580). Also: nearly all actives have a fitted effect of over 45% in size. Summed up: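 p53RE-bla HCT-116 cells were exposed 16 h at 37 C to compounds with rat liver microsomes (0.5 mg/mL) and NADPH (0.5 mg/mL). Viability was measured in the same wells as ATP content by CellTiter-Glo luminescence.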
Experiment [17] concerns the target 5-hydroxytryptamine receptor 2A (Homo sapiens) (UniProt P28223). The experiment can be described thus: 5-hydroxytryptamine receptor 2A (HTR2A) small molecule antagonists, cell-based qHTS assay (AID 1963586). Also: nearly all actives have a fitted effect of over 45% in size. The essentials:
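Antagonist-mode intracellular calcium assay: DOI (4 nM) added after 5 min compound pre-incubation at room temperature to dye-loaded HTR2A-CHO cells. Fluorescence followed for 3 min, sampled every second.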

Experiment [18] in a line: cAMP Responsive Elements (CRE) small molecule agonists, cell-based qHTS assay (AID 1963590). Summed up: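 FRET-based beta-lactamase readout (LiveBLAzer B/G, 2 h RT) quantified CRE activation in HEK 293T CRE-bla cells after 3 h treatment with DMSO-dissolved compounds.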
Experiment [19] addresses Beta-2 adrenergic receptor (Homo sapiens) (UniProt P07550). Description: Adrenergic beta2 receptor (ADRB2) small molecule antagonists, cell-based qHTS assay (AID 1963592). Also: nearly all actives have a fitted effect of over 50% in size. Also: potency is read from the fitted curve at half-maximal effect. Summed up: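 Cells (CHO, stable ADRB2 overexpression) incubated 18-20hr at 37C; compounds added from DMSO; agonist mix (1nM isoproterenol, 100uM IBMX, 25uM Ro-20-1724) added; 0.5hr RT; d2-cAMP and anti-cAMP-cryptate added; 1hr RT; 665/615 nm read.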

For experiment [20] the target is unchanged. The experiment can be described thus: Adrenergic beta2 receptor (ADRB2) small molecule agonists, cell-based qHTS assay (AID 1963593).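 Also: CHO cells stably overexpressing human ADRB2.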 The essentials:
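CHO cells stably over-expressing ADRB2 were plated overnight at 37C, then dosed with compounds plus a stimulation mix containing 100uM IBMX and 25uM Ro-20-1724 for 0.5hr at room temperature. cAMP was measured by HTRF competition, 1hr.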

Records with an inconclusive call do not appear. Active and inactive are the calls of the source. Unless noted, calls follow the shape of the full dose curve.

Gonadotropin-releasing hormone receptor (Homo sapiens), sequence (P30968 whole entry, looked up): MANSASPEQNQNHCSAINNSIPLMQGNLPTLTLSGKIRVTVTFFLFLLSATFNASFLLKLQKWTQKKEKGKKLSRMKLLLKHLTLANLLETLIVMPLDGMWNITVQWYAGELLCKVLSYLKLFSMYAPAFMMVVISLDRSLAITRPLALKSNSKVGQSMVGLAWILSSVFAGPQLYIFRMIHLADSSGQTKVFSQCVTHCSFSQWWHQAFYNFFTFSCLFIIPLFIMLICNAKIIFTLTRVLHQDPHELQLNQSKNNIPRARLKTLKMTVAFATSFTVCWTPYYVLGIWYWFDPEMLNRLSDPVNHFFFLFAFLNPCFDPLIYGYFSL
5-hydroxytryptamine receptor 2A (Homo sapiens), sequence (P28223 whole entry, looked up): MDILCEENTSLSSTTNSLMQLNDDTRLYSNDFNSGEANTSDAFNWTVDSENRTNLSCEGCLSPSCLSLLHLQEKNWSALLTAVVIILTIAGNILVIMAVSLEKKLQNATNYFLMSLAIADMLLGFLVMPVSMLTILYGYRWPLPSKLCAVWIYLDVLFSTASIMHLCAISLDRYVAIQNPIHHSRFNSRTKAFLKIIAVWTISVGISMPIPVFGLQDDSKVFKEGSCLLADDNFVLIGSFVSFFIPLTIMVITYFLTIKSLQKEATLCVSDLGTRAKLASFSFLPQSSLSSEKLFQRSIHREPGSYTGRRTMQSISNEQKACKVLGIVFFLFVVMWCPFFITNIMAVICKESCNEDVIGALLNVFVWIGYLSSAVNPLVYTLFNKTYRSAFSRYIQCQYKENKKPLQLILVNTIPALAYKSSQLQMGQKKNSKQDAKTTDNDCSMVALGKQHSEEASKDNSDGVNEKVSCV
Beta-2 adrenergic receptor (Homo sapiens), sequence (P07550 whole entry, looked up): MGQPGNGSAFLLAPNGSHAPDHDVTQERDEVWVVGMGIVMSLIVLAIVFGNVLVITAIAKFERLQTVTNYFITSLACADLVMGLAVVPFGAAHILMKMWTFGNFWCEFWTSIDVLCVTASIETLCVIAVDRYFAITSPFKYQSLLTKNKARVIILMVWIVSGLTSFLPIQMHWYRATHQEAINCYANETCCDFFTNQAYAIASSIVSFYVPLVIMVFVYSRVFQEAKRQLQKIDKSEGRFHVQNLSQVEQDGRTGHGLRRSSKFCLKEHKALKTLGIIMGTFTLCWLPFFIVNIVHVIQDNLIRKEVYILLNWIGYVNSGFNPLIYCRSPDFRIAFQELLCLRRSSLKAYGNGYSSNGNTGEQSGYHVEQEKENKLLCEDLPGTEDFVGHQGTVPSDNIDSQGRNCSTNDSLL
D(2) dopamine receptor (Homo sapiens), sequence (P14416 whole entry, looked up): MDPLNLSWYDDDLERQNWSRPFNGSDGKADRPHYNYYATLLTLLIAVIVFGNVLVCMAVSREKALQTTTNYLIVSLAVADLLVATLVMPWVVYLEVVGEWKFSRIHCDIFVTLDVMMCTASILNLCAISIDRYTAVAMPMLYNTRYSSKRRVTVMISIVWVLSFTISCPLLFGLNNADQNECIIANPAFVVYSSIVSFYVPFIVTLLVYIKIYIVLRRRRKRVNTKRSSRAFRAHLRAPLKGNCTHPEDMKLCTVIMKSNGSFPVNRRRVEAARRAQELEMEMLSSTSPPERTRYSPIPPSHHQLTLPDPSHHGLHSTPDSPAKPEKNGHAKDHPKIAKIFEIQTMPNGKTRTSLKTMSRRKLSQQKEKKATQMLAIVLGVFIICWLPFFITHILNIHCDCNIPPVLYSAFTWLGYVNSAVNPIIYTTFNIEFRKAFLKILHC
KiSS-1 receptor (Homo sapiens), sequence (Q969F8 whole entry, looked up): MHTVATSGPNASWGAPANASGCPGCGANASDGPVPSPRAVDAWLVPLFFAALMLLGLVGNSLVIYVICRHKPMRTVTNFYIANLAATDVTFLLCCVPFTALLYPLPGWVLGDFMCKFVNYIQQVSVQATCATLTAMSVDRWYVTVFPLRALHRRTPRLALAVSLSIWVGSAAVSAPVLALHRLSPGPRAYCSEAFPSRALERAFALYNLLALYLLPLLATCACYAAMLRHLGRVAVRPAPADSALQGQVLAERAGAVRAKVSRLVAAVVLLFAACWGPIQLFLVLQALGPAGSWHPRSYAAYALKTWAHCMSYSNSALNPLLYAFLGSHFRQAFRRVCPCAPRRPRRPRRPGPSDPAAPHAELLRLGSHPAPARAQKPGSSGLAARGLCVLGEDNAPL
Muscarinic acetylcholine receptor M1 (Homo sapiens), sequence (P11229 whole entry, looked up): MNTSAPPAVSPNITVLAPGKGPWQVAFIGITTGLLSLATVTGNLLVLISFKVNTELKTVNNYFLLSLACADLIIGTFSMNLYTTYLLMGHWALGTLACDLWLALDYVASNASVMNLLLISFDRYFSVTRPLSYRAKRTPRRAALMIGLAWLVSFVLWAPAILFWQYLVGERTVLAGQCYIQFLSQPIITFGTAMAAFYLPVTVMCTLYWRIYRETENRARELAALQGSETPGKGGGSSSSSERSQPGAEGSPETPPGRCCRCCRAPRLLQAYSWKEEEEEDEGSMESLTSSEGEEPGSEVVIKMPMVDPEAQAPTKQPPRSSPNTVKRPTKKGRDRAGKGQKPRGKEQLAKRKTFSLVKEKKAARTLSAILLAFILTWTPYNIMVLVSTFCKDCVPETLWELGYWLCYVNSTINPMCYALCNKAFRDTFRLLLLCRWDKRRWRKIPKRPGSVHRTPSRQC

As to `CCn1c(=O)c2c(nc(/C=C/c3ccc(OC)c(OC)c3)n2C)n(CC)c1=O`, the Potency entry in experiment [1], in experiment [2], in [3], in experiment [4], in experiment [5] and in experiment [6] was “inactive” throughout. The Potency result in [7], in experiment [8], in [9], in experiment [10], in experiment [11] and in [12] was “inactive” in each case. Moreover, the Potency result in experiment [13], in experiment [14] and in [15] was “inactive” in each case.

For the molecule `CC(=O)Oc1cccc(C)c1`, the Potency entry in [1], in experiment [2], in [3], in experiment [4], in experiment [5] and in experiment [6] was “inactive” each time. The Potency result in experiment [16], in [8], in experiment [9], in experiment [17], in experiment [10] and in experiment [11] was “inactive” each time. The Potency entry in experiment [12], in [18], in experiment [13], in experiment [19], in experiment [20] and in experiment [15] was “inactive” each time.

Take `CCCCNC(=O)NCCCC`: the Potency entry in experiment [1], in experiment [2], in [3], in experiment [4], in experiment [5] and in experiment [6] was “inactive” throughout. Moreover, the Potency entry in experiment [7], in experiment [8], in experiment [9], in experiment [17], in experiment [11] and in experiment [12] was “inactive” in each case. For the same molecule, the Potency result in [18], in experiment [13], in experiment [19], in [20] and in experiment [14] was “inactive” each time.

`CCCCC/C=C\C/C=C\CCCCCCCC(=O)NC(C)c1ccccc1` (stereo unspecified): the Potency entry in [1], in experiment [2], in experiment [3], in [4], in [5] and in experiment [6] was “inactive” throughout. Also, the Potency entry in experiment [7], in experiment [16], in experiment [8], in experiment [17], in [10] and in experiment [12] was “inactive” each time. Further, the Potency entry in experiment [19], in experiment [20], in experiment [14] and in experiment [15] was “inactive” in each case.

Turning to `NC(=O)n1c(O)c(C(=O)c2cccs2)c2cc(Cl)ccc21`, the Potency result in [1], in experiment [3], in experiment [4], in [5], in experiment [6] and in experiment [7] was “inactive” each time. For the same molecule, the Potency result in experiment [16], in [8], in experiment [17], in experiment [10], in experiment [11] and in experiment [12] was “inactive” throughout. Further, the Potency entry in experiment [19], in experiment [14] and in [15] was “inactive” throughout. Further, the Potency in experiment [2] was 26.6 µM (active).

For `COC(=O)c1cc(Cl)ccc1[N+](=O)[O-]`, the Potency result in experiment [1], in experiment [2], in experiment [3], in experiment [4], in [5] and in experiment [6] was “inactive” in each case. Further, the Potency result in experiment [7], in experiment [16], in experiment [11], in experiment [12], in experiment [18] and in experiment [19] was “inactive” each time. The Potency entry in experiment [14] and in [15] was “inactive” each time.

Consider `CC1CC(=O)NN=C1c1ccc(NCC(C)(C)NCC(O)COc2cc(Cl)ccc2C#N)cc1` (stereo unspecified), for which the Potency entry in [1], in experiment [2], in experiment [3], in experiment [4], in [5] and in experiment [6] was “inactive” throughout. Further, the Potency result in experiment [7], in [16], in [8], in [17], in experiment [10] and in experiment [11] was “inactive” each time. Moreover, the Potency entry in [12] and in experiment [15] was “inactive” each time. The Potency in experiment [19] was 5.31 µM (active).

(Values after PubChem BioAssay (Tox21).)
